Assay results reported in PubChem BioAssay (EPA / NIEHS).
Values joined by “and” are separate entries in the source; they are usually repeats but may differ in a detail not shown here. Identical values can stand only once. Results filed as inconclusive are left out. Some compounds were tested as several samples or in several runs, with calls that do not always agree. Active and inactive are the calls of the source. The calls were made as follows, unless noted: active = hit-call score of the fitted dose curve at least 0.9, where 1 is the maximum; inconclusive = response in the unintended direction; inactive = score below 0.9.

Assay: APR_HepG2_CellCycleArrest_1hr: Apredica 1-hour HepG2 Assay for Cell Cycle Arrest (AID 2282666; active = hit-call score of the fitted dose curve at least 0.9, where 1 is the maximum; inactive = score below 0.9)
Details: high-content imaging, actives raise or lower the signal
Summary of the method: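 HepG2 cells exposed for 1 h to 0.39–200 uM compound (0.5% DMSO). Fixed, Hoechst-stained nuclei imaged by ArrayScan; DNA content quantified by Cell Cycle analysis; bidirectional fit against DMSO.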

Structure (SMILES)	outcome	AC50
N#CC(CCc1ccc(Cl)cc1)(Cn1cncn1)c1ccccc1 (centres undefined)	inactive	–
CON(C)C(=O)Nc1ccc(Cl)c(Cl)c1	inactive	–
CCON=C(CC)C1=C(O)CC(c2c(C)cc(C)cc2C)CC1=O (centres undefined)	inactive	–
COc1nc(C)nc(NC(=O)NS(=O)(=O)c2ccccc2CCC(F)(F)F)n1	inactive	–
Fc1ccc(Oc2ccnc3cc(Cl)cc(Cl)c23)cc1	inactive	–
O=C(Nc1ccccc1)Nc1ccnc(Cl)c1	inactive	–
CCOC(=O)CC(SP(=S)(OC)OC)C(=O)OCC (centres undefined)	inactive	–
CC(Oc1ccc(Cl)cc1Cl)C(=O)O (centres undefined)	inactive	–
CCCN(CCC)c1c([N+](=O)[O-])cc(S(N)(=O)=O)cc1[N+](=O)[O-]	–	108000 nM (active)
O=C(O)c1nc(Cl)ccc1Cl	inactive	–
C=CCC1=C(C)[C@@H](OC(=O)[C@@H]2[C@@H](C=C(C)C)C2(C)C)CC1=O	inactive	–
N#Cc1nn(-c2c(Cl)cc(C(F)(F)F)cc2Cl)c(N)c1S(=O)C(F)(F)F (centres undefined)	inactive	–
C#CCOS(=O)OC1CCCCC1Oc1ccc(C(C)(C)C)cc1 (centres undefined)	inactive	–

Assay: ACEA_ER_80hr: ACEA Biosciences xCELLigence Real-Time Cell Analysis on Estrogen Receptor Agonism for Proliferation (AID 2282667)
Details: T47D proliferation, impedance (xCELLigence), 80 h
Summary of the method: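 Cell-growth kinetics were measured by impedance in T47D cells treated continuously with compound (top 100 uM final, 1:4 steps, 8 points). Activity at 80 h was scored as signal gain over the DMSO baseline.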

Structure (SMILES)	outcome	AC50
N#CC(CCc1ccc(Cl)cc1)(Cn1cncn1)c1ccccc1 (centres undefined)	inactive	–
CO/C=C(/C(=O)OC)c1ccccc1Oc1cc(Oc2ccccc2C#N)ncn1	inactive	11.1 µM (active) [middle of 5 runs]
CON(C)C(=O)Nc1ccc(Cl)c(Cl)c1	inactive	–
CCON=C(CC)C1=C(O)CC(c2c(C)cc(C)cc2C)CC1=O (centres undefined)	inactive	–
CCCCC(CC)COC(=O)c1ccccc1C(=O)OCC(CC)CCCC (centres undefined)	inactive	–
COc1ccc(C(c2ccc(OC)cc2)C(Cl)(Cl)Cl)cc1	–	10.4 µM (active) and 1.41 µM (active) and 728 nM (active)
CCCCNC(=O)n1c(NC(=O)OC)nc2ccccc21	inactive	–
C=CC1(C)OC(=O)N(c2cc(Cl)cc(Cl)c2)C1=O (centres undefined)	inactive	–
CC1=C(C(=O)Nc2ccccc2)SCCO1	inactive	–
N#Cc1cc(Br)c(O)c(Br)c1	inactive	–
CS/C(C)=N/OC(=O)N(C)SN(C)C(=O)O/N=C(\C)SC	–	164 nM (active)
CNC(=O)ON=CC(C)(C)SC	inactive	–
Fc1ccc(Oc2ccnc3cc(Cl)cc(Cl)c23)cc1	inactive	–
O=C(Nc1ccccc1)Nc1ccnc(Cl)c1	inactive	–
CCOC(=O)CC(SP(=S)(OC)OC)C(=O)OCC (centres undefined)	inactive	–
CC(C)C1(C)N=C(c2nc3ccccc3cc2C(=O)O)NC1=O (centres undefined)	inactive	–
CC(Oc1ccc(Cl)cc1Cl)C(=O)O (centres undefined)	inactive	–
O=C(O)COc1nc(Cl)c(Cl)cc1Cl	inactive	–
CCCN(CCC)c1c([N+](=O)[O-])cc(S(N)(=O)=O)cc1[N+](=O)[O-]	inactive	–
O=C(O)c1nc(Cl)ccc1Cl	inactive	–
C=CCC1=C(C)[C@@H](OC(=O)[C@@H]2[C@@H](C=C(C)C)C2(C)C)CC1=O	inactive	–
CCc1nn(C)c(C(=O)NCc2ccc(C(C)(C)C)cc2)c1Cl	–	18.3 nM (active)
Cc1c(F)c(F)c(COC(=O)C2C(/C=C(\Cl)C(F)(F)F)C2(C)C)c(F)c1F (centres undefined)	inactive	–
N#Cc1nn(-c2c(Cl)cc(C(F)(F)F)cc2Cl)c(N)c1S(=O)C(F)(F)F (centres undefined)	inactive	–
C#CCOS(=O)OC1CCCCC1Oc1ccc(C(C)(C)C)cc1 (centres undefined)	–	355 nM (active)
